In all, about 18,000 sequences were measured (“log2 normalized intensity”: median about 0.36, highest 2% from about 7.3 on). This excerpt belongs to a sample that is enriched for the highest values.

The assay addresses T1, HNF4alpha8 (COS-7 nuclear extract) (Homo sapiens, UniProt P41235-5 1-452).
T1 sequence: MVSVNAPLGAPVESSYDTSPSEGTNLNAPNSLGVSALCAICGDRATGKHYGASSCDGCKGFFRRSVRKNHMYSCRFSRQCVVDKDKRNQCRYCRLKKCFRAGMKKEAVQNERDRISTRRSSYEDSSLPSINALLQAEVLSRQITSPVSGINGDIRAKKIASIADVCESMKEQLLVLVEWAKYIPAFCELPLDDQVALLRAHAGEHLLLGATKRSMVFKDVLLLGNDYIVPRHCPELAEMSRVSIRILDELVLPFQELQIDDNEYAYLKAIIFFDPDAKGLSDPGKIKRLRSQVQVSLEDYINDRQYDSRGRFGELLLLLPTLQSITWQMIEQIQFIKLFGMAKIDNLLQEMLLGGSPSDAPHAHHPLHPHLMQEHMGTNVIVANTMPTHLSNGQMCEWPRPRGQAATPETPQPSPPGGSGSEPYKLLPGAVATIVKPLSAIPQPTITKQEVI
The experiment in a line: protein-binding microarray; COS-7 nuclear extract on double-stranded Agilent 4x180k PBM; binding buffer, salt, pH and temperature not given in the material; high values mean tight binding. The conditions noted are these: chain copies: 2; label: 3' end of strand 1 on the slide; dsDNA, one strand shown. Put shortly: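 Nuclear extracts came from COS-7 cells transiently transfected by CaPO4 with a human HNF4α isoform expression vector. They were applied to a custom Agilent SurePrint G3 4x180k array of ~60-nt oligonucleotides, made double-stranded, with ~44,000 test sequences spotted in quadruplicate. Bound HNF4α was imaged at 2-µm resolution on an Agilent G2565CA scanner. Binding signal was taken as background-corrected, normalized gProcessedSignal from Agilent software.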
As to “GTGGAATTTGTGCTTATTTCCCATCAAGGAGCCTAGGGAGATTAGAGTATCGGTCGA”, the binding signal is 0.292 log2 normalized intensity. The figure for “GAAGGAGAGAGAGGGAGAGTGGCCTTTGGAGCCTAGGGAGATTAGAGTATCGGTCGA” is 4.12 log2 normalized intensity. “GAGGAGTGAGAACAGACAAAATTAAGTGATGCCTAGGGAGATTAGAGTATCGGTCGA”: the binding signal came to -0.842 log2 normalized intensity. For “TCTTCAAGGAGGTGAACTTTGAGACTATCCGCCTAGGGAGATTAGAGTATCGGTCGA” the value was 5.2 log2 normalized intensity; for “AGTGCTGCATGCAAAAAGGCTGACCTTTGAGCCTAGGGAGATTAGAGTATCGGTCGA”, 8.62 log2 normalized intensity. Take “TTGGAGAATGCCTTTTGTGTAGGAGTACACGCCTAGGGAGATTAGAGTATCGGTCGA”: the binding signal is 1.46 log2 normalized intensity. The figure for “TTGATATTTATCAAGATGAACTTTGACCCAGCCTAGGGAGATTAGAGTATCGGTCGA” is 11.2 log2 normalized intensity.

Consider “TCTAAGGCAAAACACCCCTTTCACTTCTTCGCCTAGGGAGATTAGAGTATCGGTCGA”, for which the binding signal was 0.915 log2 normalized intensity. The figure for “TCCTCTTCCCTACCCCCTGGGAGTAACCTGGCCTAGGGAGATTAGAGTATCGGTCGA” is 3.13 log2 normalized intensity; for “GTGCTGGTACATAGCAGGGGTTAGGTAAACGCCTAGGGAGATTAGAGTATCGGTCGA” it is -0.36 log2 normalized intensity; for “AGAATGTGGTTCTTTTCATTAAATATTTAAGCCTAGGGAGATTAGAGTATCGGTCGA” it is 0.534 log2 normalized intensity.

On to “TTGGACAGGGTGACGTCATTGGAAATCCGAGCCTAGGGAGATTAGAGTATCGGTCGA”, for which the binding signal amounted to 0.187 log2 normalized intensity. For “CCGTTAGCCAATATTTGCAAGGCTGTTGGCGCCTAGGGAGATTAGAGTATCGGTCGA” the value was -0.823 log2 normalized intensity. As to “CTGGTGTAGTGGGGAGGGCATGGACTTTGGGCCTAGGGAGATTAGAGTATCGGTCGA”, the binding signal is 6.38 log2 normalized intensity. The figure for “ACCGTAAATGCATTATTGCACTGTGCTTTGGCCTAGGGAGATTAGAGTATCGGTCGA” is 1.3 log2 normalized intensity. For “CTGACCTCAAGTGACCTTTGACCTCTGGCCGCCTAGGGAGATTAGAGTATCGGTCGA” the value was 11.2 log2 normalized intensity; for “TGGCACTGAAGAATGTCTAAATCTGAAGGAGCCTAGGGAGATTAGAGTATCGGTCGA”, -0.983 log2 normalized intensity. The figure for “AGGAATTCTGATCTTTGACCTCTCCAGGGTGCCTAGGGAGATTAGAGTATCGGTCGA” is 7.01 log2 normalized intensity; for “CTCCAGGGCACTGCCCTTTGGAACCTGCCCGCCTAGGGAGATTAGAGTATCGGTCGA” it is 6.57 log2 normalized intensity. Take “CTTTGTTTACTTAACCTTTGATCATATGCAGCCTAGGGAGATTAGAGTATCGGTCGA”: the binding signal is 5.75 log2 normalized intensity. The figure for “AACATGTAAATATGACCTTTGCTTTTCAAGGCCTAGGGAGATTAGAGTATCGGTCGA” is 5.13 log2 normalized intensity; for “CCCTGCCACTCTTTTTTAGACTTTGACCTCGCCTAGGGAGATTAGAGTATCGGTCGA” it is 10.2 log2 normalized intensity; for “TGCAGCCCTGCCACTCTTTTTTAGACTTTGGCCTAGGGAGATTAGAGTATCGGTCGA” it is 4.39 log2 normalized intensity. Consider “ACAGCGTTTTCCCATTCATGACATTGATTTGCCTAGGGAGATTAGAGTATCGGTCGA”, for which the binding signal was determined as 1.47 log2 normalized intensity. Consider “CATTGATAATTCAGTTTCATTGCACTTTGCGCCTAGGGAGATTAGAGTATCGGTCGA”, for which the binding signal came to 4.62 log2 normalized intensity. As for “TGCGTGTTATCTATGGAACATGGACTTTGAGCCTAGGGAGATTAGAGTATCGGTCGA”, the binding signal is 9.28 log2 normalized intensity. With “CCACTCTTTTTTAGACTTTGACCTCCATATGCCTAGGGAGATTAGAGTATCGGTCGA”, the binding signal is 8.93 log2 normalized intensity.

With “CCTGCACACCTGCCTTTGATCAGGGACCTTGCCTAGGGAGATTAGAGTATCGGTCGA”, the binding signal was 1.97 log2 normalized intensity. For “TGTGATGTGAAGAGTGTGGACTTTCACCTCGCCTAGGGAGATTAGAGTATCGGTCGA” the value was 8.92 log2 normalized intensity; for “CCTCTTTGAGTCTGGTGTTCTCTTGGCCAAGCCTAGGGAGATTAGAGTATCGGTCGA”, 1.63 log2 normalized intensity; for “GAAAAGGCCTGACCTTTGCCCTCTGGCCCTGCCTAGGGAGATTAGAGTATCGGTCGA”, 9.29 log2 normalized intensity.

Turning to “GGGAAGCAGTGAGGGTGGGTTCAAAGGTCAGCCTAGGGAGATTAGAGTATCGGTCGA”, the binding signal is 8.86 log2 normalized intensity.

For the sequence “TGATCCATTCTACCCCTGTGGTTGACCTTTGCCTAGGGAGATTAGAGTATCGGTCGA”, the binding signal stood at 8.51 log2 normalized intensity.

For the sequence “GAATTCTTGACTTTGGACTTTCAAAAGTTAGCCTAGGGAGATTAGAGTATCGGTCGA”, the binding signal is 5.14 log2 normalized intensity.

Turning to “GTTTCTCAAGTGATCGAAGGTCAACTTATCGCCTAGGGAGATTAGAGTATCGGTCGA”, the binding signal amounted to 4.63 log2 normalized intensity. The figure for “CAGCATGTCTTCTGACCTTTGGCAATATCTGCCTAGGGAGATTAGAGTATCGGTCGA” is 5.1 log2 normalized intensity. With “CGTGGGCATGCCTCCCAGAGCATTGTTTATGCCTAGGGAGATTAGAGTATCGGTCGA”, the binding signal was -0.764 log2 normalized intensity. The figure for “GAGTTGGAGAAGAGCAAAGATCATCTGGTGGCCTAGGGAGATTAGAGTATCGGTCGA” is 1.45 log2 normalized intensity.

Consider “AGGTGACCTTTGCTCCGGTTCCCAATAAGTGCCTAGGGAGATTAGAGTATCGGTCGA”, for which the binding signal turned out to be 5.71 log2 normalized intensity.

“AAACGCTGAAGTCTCAAAGTTCACCACTTTGCCTAGGGAGATTAGAGTATCGGTCGA”: the binding signal is 3.3 log2 normalized intensity. For “GGTGTAAGCTCTGGAGTCCAAAGGTCAGCAGCCTAGGGAGATTAGAGTATCGGTCGA” the value was 8.69 log2 normalized intensity. For “AGTAGGCACTATTATCCCCCTATCCCAAGAGCCTAGGGAGATTAGAGTATCGGTCGA” the value was 4.72 log2 normalized intensity; for “TCCTTTTGACCACAGTTATCTCCCCAGCTTGCCTAGGGAGATTAGAGTATCGGTCGA”, 2.38 log2 normalized intensity.

On to “CTCTCCAAGCCAGAAAGATGTTTGCCCCAAGCCTAGGGAGATTAGAGTATCGGTCGA”, for which the binding signal came to 2.94 log2 normalized intensity.

Consider “CTGAACTTTAAACTGGTGTGTCTTGCCTTTGCCTAGGGAGATTAGAGTATCGGTCGA”, for which the binding signal was 2.42 log2 normalized intensity. The figure for “CACCCAGAACTTTGACCGTTTGATTATTTGGCCTAGGGAGATTAGAGTATCGGTCGA” is 2.96 log2 normalized intensity; for “ATCTTTGACCTGGAGCATGACCCTTTGCAGGCCTAGGGAGATTAGAGTATCGGTCGA” it is 3.64 log2 normalized intensity; for “CTGCCACATTTTTATCCTTTTTTGAAGGTTGCCTAGGGAGATTAGAGTATCGGTCGA” it is 2 log2 normalized intensity. As for “CCATGCTCTTTGGCCTGGCATTTGAGACTAGCCTAGGGAGATTAGAGTATCGGTCGA”, the binding signal came out at 0.329 log2 normalized intensity. The figure for “CAAAAGTTCAAACTTTATTTGATGATGAAGGCCTAGGGAGATTAGAGTATCGGTCGA” is 0.503 log2 normalized intensity; for “TACTTTGCTTCCAAGTTATGCAGACCTTTGGCCTAGGGAGATTAGAGTATCGGTCGA” it is 2.66 log2 normalized intensity; for “TTAAGATTTGACCCTTGGCCAGGTGCAGTGGCCTAGGGAGATTAGAGTATCGGTCGA” it is 5.41 log2 normalized intensity.

As to “AAATATTGTCAGTGAGGAATGTGCAAACGGGCCTAGGGAGATTAGAGTATCGGTCGA”, the binding signal was found to be 0.32 log2 normalized intensity. For “CCTTGGGTCTGTAATCTCACAACTCAGAAGGCCTAGGGAGATTAGAGTATCGGTCGA” the value was -0.129 log2 normalized intensity; for “GACGGGAGGAAAACTGGGCAAAGGTCAGGAGCCTAGGGAGATTAGAGTATCGGTCGA”, 5.58 log2 normalized intensity; for “CAACCTCTCCAATGCTATGCTTTTATTTAAGCCTAGGGAGATTAGAGTATCGGTCGA”, -0.995 log2 normalized intensity. For “TACTCATGTGGTCCTAAGACTAACCTTTGAGCCTAGGGAGATTAGAGTATCGGTCGA” the value was 7.11 log2 normalized intensity; for “TGGACTTTGCACTAAAAGCCATGAGAAGGTGCCTAGGGAGATTAGAGTATCGGTCGA”, 5.41 log2 normalized intensity; for “GGAGAGGATGGGGACAAAGGTCAAGAAAGCGCCTAGGGAGATTAGAGTATCGGTCGA”, 6.33 log2 normalized intensity. The figure for “CCTCAGTGTGGGACTTTGGTCTGCTGAGTCGCCTAGGGAGATTAGAGTATCGGTCGA” is 3.95 log2 normalized intensity; for “ATGCCAGATGACCTTTGCCCTTGACTTTTTGCCTAGGGAGATTAGAGTATCGGTCGA” it is 9.28 log2 normalized intensity; for “AAGAAGAGCTCAGTCACAGCAGTGGACTTTGCCTAGGGAGATTAGAGTATCGGTCGA” it is 7.41 log2 normalized intensity.

Take “CACTTACAAGTGTACAAAGGTCACTTCTGTGCCTAGGGAGATTAGAGTATCGGTCGA”: the binding signal was 7.03 log2 normalized intensity. The figure for “CTATGACCTTTCACCTTTTAGCTTGGCATGGCCTAGGGAGATTAGAGTATCGGTCGA” is 5.08 log2 normalized intensity.

The values are drawn from PMC10726135, “HNF4α isoforms regulate the circadian balance between carbohydrate and lipid metabolism in the liver”.
